The results in this text go back to PubChem BioAssay (NCATS).

Experiment [1] deals with Lysosomal acid glucosylceramidase (Homo sapiens) (UniProt P04062). The experiment is described as follows: Glucocerebrosidase-p2 (AID 348; in the data active means potency below about 10 µM; further: potency means the concentration at half of the fitted maximal effect). Conditions: purified GBA, blue fluorogenic substrate, 40 min. An outline of the steps: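 Compounds titrated from 0.6 nM upwards against 0.2 nM enzyme in pH 5.9 citric acid/KH2PO4, taurocholate, tween-20; blue fluorogenic substrate 80 uM, 40 min room temperature, stopped and read Ex 365/Em 440 for AC50.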

The nature of experiment [2]: AP1 Signaling Pathway (AID 357; active means well fitted curve in either direction with a large enough effect, not every such curve was filed as active;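 further: ME-180 reporter cells stimulated with EGF at its EC50 level; on the % scale 0 is the no-effect control and ±100 the full control effect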). Conditions: ME-180 AP-1-bla reporter, EGF-induced, beta-lactamase ratio, 5 h; at 7.69 µM (top of the series) unless noted. An outline of the steps: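 In this screen, ME-180 cells in Opti-MEM with 0.5% dialyzed FBS received EC50 EGF and compound titrations for 5 h. AP-1 reporter beta-lactamase was detected via CCF4 ratio, giving AC50 for positive and negative modulators.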

Experiment [3] addresses Cytochrome P450 1A2 (Homo sapiens) (UniProt P05177). Put plainly: p450-cyp1a2 (AID 410; calls by dose curve; further: potency means the concentration at half of the fitted maximal effect). Conditions: recombinant CYP1A2, luciferin-ME demethylation, luminescence; series mostly up to 57 µM. An outline of the steps:
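Inhibition was calculated relative to 57 uM furafylline (full inhibition). The reaction used human CYP1A2 at 20nM with Luciferin-ME at its Km, 100uM, driven by an NADPH-regenerating system for 60 min at room temperature.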

Experiment [4] is described as follows: NFAT Signaling Pathway (AID 444; active means well fitted curve in either direction with a large enough effect, not every such curve was filed as active;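 further: carbachol stimulus at about its EC50 of 1 µM final; on the % scale 0 is the no-effect control and ±100 the full control effect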). Conditions: Jurkat NFAT-bla M1, carbachol, beta-lactamase ratio, 5 h; at 7.69 µM (top of the series) unless noted. An outline of the steps:
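Jurkat cells carrying an NFAT-driven β-lactamase reporter and co-transfected muscarinic M1 receptor were treated with compound plus carbachol (1 uM final, an EC50 level) for 5 h at 37 °C. CCF4 loading followed for 1 h at RT; 460/530 nm ratio gave %activity.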

Experiment [5] can be described thus: Stat Signaling Pathway (AID 446; active means well fitted curve in either direction with a large enough effect, not every such curve was filed as active;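 further: ME-180 cervical cancer cells given 40 pM IL-6 alongside compound; SIE-controlled beta-lactamase reporter measured as 460/530 nm FRET emission ratio; on the % scale 0 is the no-effect control and ±100 the full control effect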). The settings on record: ME-180 SIE beta-lactamase reporter, IL-6 stimulated, 5 h; at 7.69 µM (top of the series) unless noted. An outline of the steps: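 ME-180 cells carrying a SIE-driven beta-lactamase reporter are stimulated with 40 pM IL-6 for 5 h at 37C in the presence of compound. The 460/530 nm FRET substrate ratio is read after 2.5 h at RT. Data are normalised to 300 pM IL-6 and to 125 nM JAK inhibitor controls.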

Experiment [6] deals with Glucocorticoid receptor (Homo sapiens) (UniProt P04150). The experiment is described as follows: GR-GFP Redistribution (AID 450;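 active means compounds whose dose series gives a full or clear partial fitted curve of increased nuclear translocation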; further: potency means the concentration at half of the fitted maximal effect). The settings on record: U2OS GR-GFP nuclear translocation, laser cytometry, 2 h.
Experiment [7] has the same target. The experiment is described as follows: GR-EFC Redistribution (AID 451; calls by dose curve; further: potency means the concentration at half of the fitted maximal effect). The settings on record: CHO-K1 GR-EFC translocation, beta-gal luminescence, 2 h. An outline of the steps: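 CHO-K1 cells stably expressing nuclear-localized β-gal enzyme acceptor and GR fused C-terminally to the enzyme donor fragment; ligand-driven nuclear translocation restores β-gal by complementation. Compounds titrated up to 46 uM final, 2 h at 37 °C; luminescence read.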

Experiment [8] deals with Mitogen-activated protein kinase 10 (Mus musculus) (UniProt Q61831). The experiment is described as follows: JNK3 AlphaScreen Assay (AID 530; active means well fitted curve in either direction with a large enough effect, not every such curve was filed as active;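 further: kinase came from lysate of stimulated human HepG2 cells; on the % scale 0 is the no-effect control and ±100 the full control effect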). The settings on record: JNK3 lysate, c-Jun phosphorylation; series mostly up to 57.1 µM. An outline of the steps: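 JNK3 came from HepG2 lysates pre-activated with IL-1beta and TNF-alpha and phosphorylated biotinylated GST-cJun (1-79) at 10 uM ATP, pH 7.6, room temperature. Compounds were titrated. AlphaScreen signal used anti-phospho-cJun (Ser73) antibody.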

Experiment [9] deals with 3',5'-cyclic-AMP phosphodiesterase 4B (Homo sapiens) (UniProt Q07343). Put plainly: qHTS Assay for Inhibitors of PDE-IV (AID 607; active means well fitted activation curve with a large enough effect in the main read-out, with a control signal flat, not every such curve was filed as active; further: % of control where 0% means no effect). Conditions: HEK293 ACTOne CNG channel cells, membrane potential fluorescence; series mostly up to 22.9 µM. An outline of the steps:
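HEK293 ACTOne cells with CNG channel (1000/well), endogenous PDE4; membrane potential dye, compounds up to 22.9 uM final. Fluorescence Ex 535/Em 590; RO 20-1724 (100 uM final) as reference.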
Background: qHTS replaces the single test concentration by a dilution series.

In experiment [10] the target is Cytochrome P450 2C9 (Homo sapiens) (UniProt P11712). Put plainly: qHTS Assay for Inhibitors and Substrates of Cytochrome P450 2C9 (AID 883). Further: on the % scale 0 is the no-effect control and ±100 the full control effect; nearly all actives have a fitted effect of over 60% in size. Conditions: recombinant CYP2C9, luciferin-H luminescence, 60 min; series mostly up to 57.1 µM. An outline of the steps: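 CYP2C9 deoxyluciferin hydroxylation, 37C, 60 min with NADPH regeneration; 10nM enzyme, 100uM Luciferin-H (KM). Glo detection reagent stopped reaction; luminescence normalized to sulphaphenazole (57uM) full inhibition.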

For experiment [11], the target named is Cytochrome P450 3A4 (Homo sapiens) (UniProt P08684). Put plainly: qHTS Assay for Inhibitors and Substrates of Cytochrome P450 3A4 (AID 884). Further: potency means the concentration at half of the fitted maximal effect; nearly all actives have a fitted effect of over 50% in size. The settings on record: recombinant CYP3A4, Luciferin-PPXE luminescence; series mostly up to 57.1 µM. An outline of the steps:
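20 nM human CYP3A4 with 25 uM Luciferin-PPXE (at KM) in 200 mM KPO4, preincubated 10 min with compound; NADPH regeneration started a 60 min RT reaction. Luciferin detected by luminescence, normalized to 57 uM ketoconazole as full inhibition.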

The target is the same in experiment [12]. The experiment is described as follows: qHTS Assay for Activators of Cytochrome P450 3A4 (AID 885). Further: nearly all actives have a fitted effect of over 65% in size. The settings on record: recombinant CYP3A4, Luciferin-PPXE luminescence, 60 min; series mostly up to 57.1 µM. An outline of the steps: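 Human CYP3A4 (20 nM) with Luciferin-PPXE at 25 uM (its KM) in 200 mM KPO4; 10 min compound preincubation, then NADPH regeneration and 60 min reaction at RT. Luciferin read by luminescence; normalized to 57 uM ketoconazole full inhibition.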

The target of experiment [13] is Dual specificity protein kinase CLK4 (Homo sapiens) (UniProt Q9HAZ1). The experiment is described as follows: qHTS Assay for Inhibitors of CDC-like Kinase 4 (Kinase-Glo Assay) (AID 1770). Further: nearly all actives have a fitted effect of over 65% in size. Further: potency means the concentration at half of the fitted maximal effect. Conditions: recombinant Clk4, Kinase-Glo ATP depletion luminescence; series mostly up to 66.7 µM. An outline of the steps: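 Substrate mix (RS peptide 100 uM, ATP 1 uM) dispensed, compound pinned in, then Clk4 added to 25 nM final. Incubated 4.5 h at RT; Kinase-Glo reagent added, luminescence read after 5 min.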

Experiment [14] has the same target. The experiment is described as follows: qHTS Assay for Inhibitors of CDC-like Kinase 4 (ADP-Glo Assay) (AID 1771). Further: nearly all actives have a fitted effect of over 70% in size. Further: potency means the concentration at half of the fitted maximal effect. Conditions: recombinant CLK4, ADP-Glo luminescence; series mostly up to 80 µM. An outline of the steps: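 Kinase reaction: Clk4 at 25 nM, RS repeat peptide substrate at 100 uM, ATP at 1 uM, 1 hr, room temperature. Product ADP detected as luciferase signal via ADP-Glo.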

The target is the same in experiment [15]. The experiment is described as follows: qHTS Assay for Inhibitors of CDC-like Kinase 4 (ADP-FP Assay) (AID 1795). Further: nearly all actives have a fitted effect of over 60% in size. Further: potency means the concentration at half of the fitted maximal effect. The settings on record: Transcreener ADP fluorescence polarization; series mostly up to 50 µM. An outline of the steps:
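Clk4 6.25 nM; RS peptide 100 uM; ATP 1 uM; 25 mM Tris pH 7.5, 10 mM MgCl2; 1 h reaction. ADP detected via antibody/orange tracer FP displacement; TG003 positive control.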

Experiment [16] concerns the target Ubiquitin carboxyl-terminal hydrolase 1 (Homo sapiens) (UniProt O94782). The experiment is described as follows: Inhibitors of USP1/UAF1: Pilot qHTS (AID 504865).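 Further: rhodamine fluorescence freed from ubiquitin-rhodamine substrate followed over time; top concentration of the series differs between compounds; on the % scale 0 is the no-effect control and ±100 the full control effect; nearly all actives have a fitted effect of over 35% in size.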 The settings on record: purified USP1/UAF1, Ub-rhodamine cleavage fluorescence; series mostly up to 54.9 µM. An outline of the steps: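 In 50mM HEPES pH 7.8 containing 0.5mM EDTA, 1mM TCEP, 0.1 mg/ml BSA and 0.01% Tween-20, 1nM USP1/UAF1 is exposed to compound for 15 min, then Ub-Rho (150nM final) is added and fluorescence is read over time.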

Experiment [17] can be described thus: Primary qHTS for small molecule stabilizers of the endoplasmic reticulum resident proteome: Secreted ER Calcium Modulated Protein (SERCaMP) assay (AID 1508630). Further: on the % scale 0 is the no-effect control and ±100 the full control effect. The settings on record: SH-SY5Y GLuc-SERCaMP (Gaussia luciferase released on ER calcium loss) secretion, thapsigargin, luminescence; series mostly up to 38.4 µM. An outline of the steps: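 GLuc-SERCaMP-expressing SH-SY5Y cells, pretreated 16 h with compound, are challenged with thapsigargin to empty ER calcium stores; after 4 h, coelenterazine is added directly to the medium and luminescence is imaged.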

A number with no mark means an inactive call. Records with an inconclusive call do not appear. Activity calls are given as the source filed them. Unless noted, the call rests on the fitted dose curve; in most records, active means well fitted curve in the direction sought with a large enough effect; inconclusive means small, poorly fitted or top-dose-only effect, or another doubt; inactive means no such curve, though single readings can be large; an effect the other way counts as inactive or inconclusive.

Chain of Dual specificity protein kinase CLK4 (Homo sapiens) (Q9HAZ1 whole entry, looked up): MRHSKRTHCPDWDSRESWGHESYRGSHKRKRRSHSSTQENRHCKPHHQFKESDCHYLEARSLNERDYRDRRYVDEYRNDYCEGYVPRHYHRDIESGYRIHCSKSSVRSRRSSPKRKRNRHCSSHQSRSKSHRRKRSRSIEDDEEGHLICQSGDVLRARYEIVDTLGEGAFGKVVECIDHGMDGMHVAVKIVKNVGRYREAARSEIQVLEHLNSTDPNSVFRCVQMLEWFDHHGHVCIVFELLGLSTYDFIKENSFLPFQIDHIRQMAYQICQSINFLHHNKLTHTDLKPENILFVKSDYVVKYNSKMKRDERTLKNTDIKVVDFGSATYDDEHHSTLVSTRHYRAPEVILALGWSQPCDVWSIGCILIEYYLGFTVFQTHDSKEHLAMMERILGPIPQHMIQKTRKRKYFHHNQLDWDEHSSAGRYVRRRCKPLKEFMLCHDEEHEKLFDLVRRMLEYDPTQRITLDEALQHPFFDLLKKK
Chain of Lysosomal acid glucosylceramidase (Homo sapiens) (P04062 whole entry, looked up): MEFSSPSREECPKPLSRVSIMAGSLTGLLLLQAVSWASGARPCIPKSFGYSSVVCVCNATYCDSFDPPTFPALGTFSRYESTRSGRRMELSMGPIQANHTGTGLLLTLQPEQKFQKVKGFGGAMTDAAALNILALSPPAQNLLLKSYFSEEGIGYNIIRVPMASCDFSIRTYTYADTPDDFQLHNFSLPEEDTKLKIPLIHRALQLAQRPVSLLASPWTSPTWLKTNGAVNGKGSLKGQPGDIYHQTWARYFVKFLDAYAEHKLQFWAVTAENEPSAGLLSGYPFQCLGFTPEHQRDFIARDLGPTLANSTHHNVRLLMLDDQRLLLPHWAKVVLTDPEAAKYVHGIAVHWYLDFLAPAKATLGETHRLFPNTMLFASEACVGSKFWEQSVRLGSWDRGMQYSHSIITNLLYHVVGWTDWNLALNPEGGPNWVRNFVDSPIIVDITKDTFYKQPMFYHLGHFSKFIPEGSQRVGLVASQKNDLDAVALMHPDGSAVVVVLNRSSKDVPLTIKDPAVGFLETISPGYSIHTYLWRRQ
Chain of Glucocorticoid receptor (Homo sapiens) (P04150 whole entry, looked up, the tested form may be a part): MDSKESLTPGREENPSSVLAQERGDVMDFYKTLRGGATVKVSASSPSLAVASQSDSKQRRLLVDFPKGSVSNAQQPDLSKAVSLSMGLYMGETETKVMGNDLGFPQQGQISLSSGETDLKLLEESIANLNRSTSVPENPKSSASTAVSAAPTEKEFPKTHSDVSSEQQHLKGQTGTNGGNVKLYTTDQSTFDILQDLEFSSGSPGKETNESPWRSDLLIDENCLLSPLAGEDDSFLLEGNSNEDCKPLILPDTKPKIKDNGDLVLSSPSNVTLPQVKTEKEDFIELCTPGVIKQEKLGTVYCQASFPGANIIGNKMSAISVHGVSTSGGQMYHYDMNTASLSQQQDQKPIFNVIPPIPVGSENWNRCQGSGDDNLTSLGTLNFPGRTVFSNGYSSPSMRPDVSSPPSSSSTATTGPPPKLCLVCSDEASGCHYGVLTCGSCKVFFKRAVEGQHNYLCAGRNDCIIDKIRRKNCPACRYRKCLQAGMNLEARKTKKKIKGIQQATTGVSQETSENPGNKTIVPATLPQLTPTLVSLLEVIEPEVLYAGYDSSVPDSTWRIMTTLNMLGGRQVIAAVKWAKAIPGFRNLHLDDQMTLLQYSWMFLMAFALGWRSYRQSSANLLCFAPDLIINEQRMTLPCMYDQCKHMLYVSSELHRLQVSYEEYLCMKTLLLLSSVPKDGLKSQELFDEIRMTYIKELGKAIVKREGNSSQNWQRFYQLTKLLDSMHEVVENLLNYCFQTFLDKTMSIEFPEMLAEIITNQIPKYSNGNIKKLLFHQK
Chain of 3',5'-cyclic-AMP phosphodiesterase 4B (Homo sapiens) (Q07343 whole entry, looked up): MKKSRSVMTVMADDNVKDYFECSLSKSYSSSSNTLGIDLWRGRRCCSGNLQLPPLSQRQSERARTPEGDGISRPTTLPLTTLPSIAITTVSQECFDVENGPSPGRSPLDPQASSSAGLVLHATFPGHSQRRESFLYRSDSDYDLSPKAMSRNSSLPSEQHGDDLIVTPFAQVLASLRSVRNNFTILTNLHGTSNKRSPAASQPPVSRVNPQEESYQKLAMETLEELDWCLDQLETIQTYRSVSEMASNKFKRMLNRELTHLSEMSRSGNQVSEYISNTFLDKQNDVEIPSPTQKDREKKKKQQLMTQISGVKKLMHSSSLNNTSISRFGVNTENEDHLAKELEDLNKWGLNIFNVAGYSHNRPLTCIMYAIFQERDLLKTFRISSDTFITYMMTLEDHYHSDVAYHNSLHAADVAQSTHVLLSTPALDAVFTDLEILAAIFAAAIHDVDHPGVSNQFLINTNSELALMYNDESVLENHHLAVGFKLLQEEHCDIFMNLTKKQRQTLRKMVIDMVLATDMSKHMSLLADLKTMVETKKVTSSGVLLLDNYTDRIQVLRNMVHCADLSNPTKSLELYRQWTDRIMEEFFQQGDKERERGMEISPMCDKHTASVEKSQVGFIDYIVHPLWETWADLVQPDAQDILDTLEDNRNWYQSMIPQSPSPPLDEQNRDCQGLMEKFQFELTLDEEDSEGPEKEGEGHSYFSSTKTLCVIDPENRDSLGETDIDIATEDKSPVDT
Chain of Ubiquitin carboxyl-terminal hydrolase 1 (Homo sapiens) (O94782 whole entry, looked up): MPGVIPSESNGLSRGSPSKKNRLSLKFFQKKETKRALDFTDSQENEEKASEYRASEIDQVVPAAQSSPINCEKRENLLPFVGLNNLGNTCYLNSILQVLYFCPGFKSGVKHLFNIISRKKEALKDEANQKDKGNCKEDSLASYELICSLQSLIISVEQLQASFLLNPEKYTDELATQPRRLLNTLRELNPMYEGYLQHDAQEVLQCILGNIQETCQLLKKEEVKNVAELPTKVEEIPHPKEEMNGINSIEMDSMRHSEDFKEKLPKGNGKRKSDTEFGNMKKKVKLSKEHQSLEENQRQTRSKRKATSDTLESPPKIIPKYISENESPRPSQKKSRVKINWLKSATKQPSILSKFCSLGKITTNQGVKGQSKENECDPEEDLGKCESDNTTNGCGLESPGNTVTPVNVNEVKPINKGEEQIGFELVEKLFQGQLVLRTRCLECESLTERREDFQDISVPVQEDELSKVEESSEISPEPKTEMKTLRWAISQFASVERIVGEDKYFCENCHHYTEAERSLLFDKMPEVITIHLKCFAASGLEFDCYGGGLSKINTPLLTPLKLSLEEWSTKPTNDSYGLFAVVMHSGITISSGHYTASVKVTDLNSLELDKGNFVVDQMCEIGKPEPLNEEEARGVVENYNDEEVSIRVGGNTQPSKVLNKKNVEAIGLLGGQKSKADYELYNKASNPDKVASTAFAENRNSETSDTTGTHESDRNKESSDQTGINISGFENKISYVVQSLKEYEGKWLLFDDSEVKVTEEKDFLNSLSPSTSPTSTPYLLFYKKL
Chain of Cytochrome P450 1A2 (Homo sapiens) (P05177 whole entry, looked up): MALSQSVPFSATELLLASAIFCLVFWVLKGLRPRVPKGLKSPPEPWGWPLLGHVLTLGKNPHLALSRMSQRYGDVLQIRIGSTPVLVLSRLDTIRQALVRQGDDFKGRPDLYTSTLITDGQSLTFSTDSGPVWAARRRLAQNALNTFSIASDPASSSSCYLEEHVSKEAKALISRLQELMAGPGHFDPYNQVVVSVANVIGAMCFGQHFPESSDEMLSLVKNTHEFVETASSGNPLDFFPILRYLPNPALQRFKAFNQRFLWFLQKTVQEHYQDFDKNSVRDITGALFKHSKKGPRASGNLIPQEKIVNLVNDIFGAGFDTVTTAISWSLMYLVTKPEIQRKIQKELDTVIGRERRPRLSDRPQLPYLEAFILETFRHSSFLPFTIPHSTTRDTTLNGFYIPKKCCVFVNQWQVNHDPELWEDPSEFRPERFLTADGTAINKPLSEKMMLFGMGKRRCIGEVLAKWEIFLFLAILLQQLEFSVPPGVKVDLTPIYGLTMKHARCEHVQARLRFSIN
Chain of Cytochrome P450 3A4 (Homo sapiens) (P08684 whole entry, looked up): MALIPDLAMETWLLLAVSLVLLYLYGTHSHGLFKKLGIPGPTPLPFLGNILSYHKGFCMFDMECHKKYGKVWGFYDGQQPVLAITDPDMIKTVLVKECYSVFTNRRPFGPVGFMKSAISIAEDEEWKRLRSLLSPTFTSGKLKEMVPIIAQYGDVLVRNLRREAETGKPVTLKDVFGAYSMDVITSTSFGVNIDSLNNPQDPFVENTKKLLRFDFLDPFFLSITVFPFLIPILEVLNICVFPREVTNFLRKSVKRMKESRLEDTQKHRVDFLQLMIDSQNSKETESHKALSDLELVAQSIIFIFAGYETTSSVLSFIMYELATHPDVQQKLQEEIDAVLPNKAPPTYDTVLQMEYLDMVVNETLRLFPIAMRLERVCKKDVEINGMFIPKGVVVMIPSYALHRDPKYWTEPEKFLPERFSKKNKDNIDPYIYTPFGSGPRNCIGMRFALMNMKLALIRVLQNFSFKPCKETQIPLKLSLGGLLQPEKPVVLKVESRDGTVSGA
Chain of Cytochrome P450 2C9 (Homo sapiens) (P11712 whole entry, looked up): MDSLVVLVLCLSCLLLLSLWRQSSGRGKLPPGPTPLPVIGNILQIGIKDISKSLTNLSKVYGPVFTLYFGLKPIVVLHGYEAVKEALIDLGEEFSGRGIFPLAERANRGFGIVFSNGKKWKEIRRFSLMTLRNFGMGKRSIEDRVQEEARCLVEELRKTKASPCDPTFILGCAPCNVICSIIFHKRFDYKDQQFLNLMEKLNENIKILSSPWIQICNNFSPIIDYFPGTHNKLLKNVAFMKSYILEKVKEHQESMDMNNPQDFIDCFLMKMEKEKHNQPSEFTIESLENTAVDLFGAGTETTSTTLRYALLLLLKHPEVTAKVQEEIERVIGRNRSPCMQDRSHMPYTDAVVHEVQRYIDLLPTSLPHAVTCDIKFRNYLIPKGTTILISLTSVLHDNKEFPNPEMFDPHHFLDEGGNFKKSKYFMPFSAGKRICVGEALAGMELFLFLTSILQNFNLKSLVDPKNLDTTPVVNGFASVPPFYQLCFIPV

Take `CNc1nc(-c2cccnc2)nc2ccccc12`: the Potency in experiment [1] is greater than 11.4 µM; in [3], 0.1 µM (active); in experiment [6], greater than 46 µM; in experiment [7], greater than 46 µM; in experiment [11], 6.31 µM (active); in [13], 4.47 µM (active). Also, the Potency in experiment [14] is 6.31 µM (active); in experiment [15], 3.98 µM (active). Besides, the activity change, negative = inhibition is 14.7% in experiment [2], 2.11% in experiment [4] and 82.3% [at 2.29 µM] in [10]. Further, the activity, negative = inhibition in experiment [5] is -3.74%. The Potency entry in experiment [8], in experiment [9], in [12] and in experiment [16] was “inactive” throughout. Moreover, in [17], the outcome was inactive.

`COCCn1c(=O)c(-c2cccc(C#N)c2)nc2cnc(N3CCOCC3)nc21`: the Potency in [1] was greater than 11.4 µM; in [3] it was 10 µM (active); in [6], greater than 9.22 µM; in [7], greater than 46 µM. The activity change, negative = inhibition in experiment [2] was -16.2%; in experiment [4] it was -8.26%. Moreover, the activity, negative = inhibition in experiment [5] is 3.4%. The Potency result in experiment [8], in [9], in experiment [13], in [14], in [15] and in [16] was “inactive” each time. Also, the result in [17] was inactive.

With `COCCn1c(=O)c(-c2ccc(Cl)cc2)nc2cnc(N3CCOCC3)nc21`, the Potency is greater than 11.4 µM in [1], 1 µM (active) in experiment [3], greater than 9.22 µM in experiment [6] and greater than 46 µM in experiment [7]. The results for the activity change, negative = inhibition in experiment [2] and in experiment [4] were 9.82% and 7.69%, respectively. In experiment [5], the activity, negative = inhibition is 9.52%. Besides, the Potency entry in [8], in experiment [9], in experiment [13], in experiment [14], in experiment [15] and in experiment [16] was “inactive” throughout. The result in experiment [17] was inactive.

Take `COCCNc1ccnc(-c2ccccc2C)n1`: the Potency in [1] is greater than 11.4 µM; in [3] it was 12.6 µM (active); in experiment [6], greater than 46 µM; in [7], greater than 46 µM. The activity change, negative = inhibition was -9.97% in [2] and 3.48% in [4]. The activity, negative = inhibition in experiment [5] was 15.6%. Moreover, the Potency result in experiment [8], in [9], in experiment [13], in experiment [14], in experiment [15] and in experiment [16] was “inactive” in each case. In experiment [17], the result was inactive.

For `CCNc1ncc2nc(-c3ccccc3)c(=O)n(C)c2n1`, the Potency in experiment [1] is greater than 11.4 µM; in [3] it was 0.398 µM (active); in experiment [6], greater than 9.22 µM; in experiment [7], greater than 46 µM. Also, the activity change, negative = inhibition in experiment [2] was -13.4%; in [4], -7.59%. The activity, negative = inhibition in experiment [5] is -9.07%. The Potency result in experiment [8], in [13], in experiment [14], in experiment [15] and in experiment [16] was “inactive” in each case. The result in experiment [17] was inactive.

Consider `COc1ncc2nc(-c3ccc(F)cc3)c(=O)n(CCc3ccccc3)c2n1`, for which the Potency was greater than 11.4 µM in experiment [1], 0.398 µM (active) in experiment [3], greater than 9.22 µM in experiment [6] and greater than 46 µM in experiment [7]. For the same compound, the activity change, negative = inhibition is -6.05% in [2] and -8.98% in experiment [4]. The activity, negative = inhibition in experiment [5] is -5.82%. The Potency result in experiment [8], in experiment [9], in experiment [13], in experiment [14], in experiment [15] and in experiment [16] was “inactive” each time. Also, the result in experiment [17] was inactive.
